# Assay results reported in PubChem BioAssay (EPA / NIEHS).
# Values joined by “and” are separate entries in the source; they are usually repeats but may differ in a detail not shown here. Identical values can stand only once. Results filed as inconclusive are left out. A structure can be active in one record and inactive in another. Active and inactive are the calls of the source. How the source made its calls: active means hit-call score of the fitted dose curve at least 0.9, where 1 is the maximum; inconclusive means response in the unintended direction; inactive means score below 0.9.
# Target: Estrogen receptor (Homo sapiens) (UniProt P03372)
# Sequence (P03372 whole entry, looked up): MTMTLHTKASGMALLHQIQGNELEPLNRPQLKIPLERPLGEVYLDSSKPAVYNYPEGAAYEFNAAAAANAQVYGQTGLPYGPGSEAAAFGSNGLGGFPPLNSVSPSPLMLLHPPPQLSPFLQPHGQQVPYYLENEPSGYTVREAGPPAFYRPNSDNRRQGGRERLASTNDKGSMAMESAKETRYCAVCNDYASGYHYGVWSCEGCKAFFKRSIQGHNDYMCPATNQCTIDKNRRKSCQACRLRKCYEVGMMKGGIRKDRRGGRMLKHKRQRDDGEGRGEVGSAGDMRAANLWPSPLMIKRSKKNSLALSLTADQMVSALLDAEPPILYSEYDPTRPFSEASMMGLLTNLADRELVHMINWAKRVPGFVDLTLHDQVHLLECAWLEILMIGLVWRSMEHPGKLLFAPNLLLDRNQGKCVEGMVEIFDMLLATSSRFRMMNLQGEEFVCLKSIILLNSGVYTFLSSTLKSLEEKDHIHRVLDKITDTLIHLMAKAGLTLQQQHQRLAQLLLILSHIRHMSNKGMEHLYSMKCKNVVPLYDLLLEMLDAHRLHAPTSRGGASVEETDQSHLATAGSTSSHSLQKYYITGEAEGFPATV
# Assay: ATG_hERa_XSP2: Attagene TRANS-FACTORIAL Multi-Species (XSP2) HepG2 Assay for human Estrogen Receptor (ERa) (AID 2283827)
# Method: ATG_XSP2_multi-species_TRANS is a cell-based, multiplexed assay created by modifying the existing Attagene TRANS-FACTORIAL system to include a panel of nuclear receptors from some or all the following species: human (Homo sapiens), mouse (Mus musculus), frog (Xenopus laevis), zebrafish (Danio rerio), chicken (Gallus gallus), and turtle (Chrysemys picta). The ECOTOX-FACTORIAL format uses HepG2, a human liver cell line, with measurements taken at 24 hours after chemical dosing in a 24-well plate. Xsp2 included 3 nM 6-alpha-fluorotestosterone and 1.5 nM norgestrel to stimulate the androgen receptor.ATG_hERa_XSP2 is one of 29 assay components measured or calculated from the ATG_XSP2_multi-species_TRANS assay. It is designed to make measurements of mRNA induction, a form of inducible reporter, as detected with fluorescence intensity signals by Reverse transcription polymerase chain reaction (RT-PCR) and Capillary electrophoresis technology.The assay endpoint ATG_hERa_XSP2 was analyzed in the positive analysis fitting direction relative to DMSO as the negative control and baseline of activity. Using a type of inducible reporter, measures of mRNA for gain-of-signal activity can be used to understand the reporter gene at the transcription factor-level as they relate to the gene ER. Furthermore, this assay endpoint can be referred to as a primary readout, because this assay has produced multiple assay endpoints where this one serves a reporter gene function. To generalize the intended target to other relatable targets, this assay endpoint is annotated to the nuclear receptor intended target family, where the subfamily is steroidal.
# Human liver HepG2 cells are transiently transfected with multiple reporter transcription units (MRTUs) in 6-well plates using FuGene 6 reagent (Roche; 3 ml FuGene/1 mg DNA). The MRTU constructs are regulated by a cis-regulating element (promoter). […] A major difference between the CIS and TRANS system is that in CIS activities of endogenous TFs are measured, whereas the TRANS assay evaluates changes in activities of exogenous, chimeric NR-Gal4 proteins. […] At the end of 24 hour incubation, total RNA was isolated using TriZol reagent (Invitrogen). The isolated RNA is then reverse-transcribed using oligo(dT) primer and Mo-MLV reverse transcriptase (Invitrogen) with DNAse I (Ambion) treatment for 30 min. The one-tenth of the produced cDNA was amplified by PCR using Taq DNA polymerase (Invitrogen) and two reporter sequence-specific primers. The PCR products were fluorescently labeled by primer extension with 6-arboxyfluorescein (6-FAM) 5'-labeled reporter sequence-specific primer (2 min at 95 C, 20 s at 68 C and 10 min at 72 C) and these products were digested with 5U of HpaI (New England Biolabs) for 2h at 37 C. The fragments were purified using Qiaquick PCR columns (Qiagen), analyzed on an ABI 3130xL genetic analyzer (Applied Biosystems) with peak positions identified by using a set of X-rhodamine (ROX)-labeled MapMarker1000 molecular weight standards (BioVentures). The raw capillary electrophoresis data was processed using Attagraph software (Attagene).
Compound,AC50,outcome
N#Cc1c[nH]cc1-c1cccc2c1OC(F)(F)O2,1.51 µM (active),–
COP(=S)(OC)SCn1nnc2ccccc2c1=O,24.7 µM (active),inactive
Cc1c(COC(=O)[C@@H]2[C@H](/C=C(\Cl)C(F)(F)F)C2(C)C)cccc1-c1ccccc1,26.1 µM (active),–
CC(C)NC(=O)N1CC(=O)N(c2cc(Cl)cc(Cl)c2)C1=O,6.97 µM (active),–
CC1(C)CCC(=Cc2ccc(Cl)cc2)C1(O)Cn1cncn1 (stereo unspecified),13.4 µM (active),–
CC1(C)C(C=C(Cl)Cl)C1C(=O)OC(C#N)c1cccc(Oc2ccccc2)c1 (stereo unspecified),17.5 µM (active),–
CSC(=O)c1c(C(F)F)nc(C(F)(F)F)c(C(=O)SC)c1CC(C)C,3.05 µM (active),–
CCN(CC)C(=O)C(C)Oc1cccc2ccccc12 (stereo unspecified),7.99 µM (active),–
COP(=S)(OC)Oc1ccc([N+](=O)[O-])c(C)c1,32.5 µM (active),–
C=C(C)CN(CC)c1c([N+](=O)[O-])cc(C(F)(F)F)cc1[N+](=O)[O-],7.36 µM (active) and 44.2 µM (active),–
